The target of assay [1] is Serine/threonine-protein kinase pim-2 (Homo sapiens) (UniProt Q9P1W9). The settings on record: at 1 µM.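 Further: each value is a mean of the inhibition measurements against the kinase.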
Assay [2] addresses Serine/threonine-protein kinase pim-3 (Homo sapiens) (UniProt Q86V86). The settings on record: at 0.1 µM.
Assay [3] shares this target. The settings on record: at 1 µM.
The target of assay [4] is T1, MAP kinase-activated protein kinase 5 (Homo sapiens) (UniProt Q8IW41).
T1 sequence (whole entry): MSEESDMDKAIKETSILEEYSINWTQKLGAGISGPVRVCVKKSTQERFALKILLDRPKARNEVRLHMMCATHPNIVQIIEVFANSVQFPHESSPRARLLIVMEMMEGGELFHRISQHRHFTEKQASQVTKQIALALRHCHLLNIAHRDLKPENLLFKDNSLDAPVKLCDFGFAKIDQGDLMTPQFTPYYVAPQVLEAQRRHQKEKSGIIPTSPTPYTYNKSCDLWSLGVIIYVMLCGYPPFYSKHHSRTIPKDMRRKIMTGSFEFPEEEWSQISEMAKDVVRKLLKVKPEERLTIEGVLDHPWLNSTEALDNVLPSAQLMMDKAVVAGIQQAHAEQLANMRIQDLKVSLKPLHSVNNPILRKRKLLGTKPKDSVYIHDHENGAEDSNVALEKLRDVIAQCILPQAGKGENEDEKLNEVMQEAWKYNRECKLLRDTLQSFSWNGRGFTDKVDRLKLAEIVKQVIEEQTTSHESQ
As to conditions: at 0.1 µM.

Assay [5] deals with T1, MAP kinase-activated protein kinase 5 (Homo sapiens). The settings on record: at 1 µM.
The target of assay [6] is Serine/threonine-protein kinase SIK1 (Homo sapiens) (UniProt P57059). The settings on record: at 0.1 µM.
Chain of Serine/threonine-protein kinase SIK1 (Homo sapiens) (P57059 whole entry): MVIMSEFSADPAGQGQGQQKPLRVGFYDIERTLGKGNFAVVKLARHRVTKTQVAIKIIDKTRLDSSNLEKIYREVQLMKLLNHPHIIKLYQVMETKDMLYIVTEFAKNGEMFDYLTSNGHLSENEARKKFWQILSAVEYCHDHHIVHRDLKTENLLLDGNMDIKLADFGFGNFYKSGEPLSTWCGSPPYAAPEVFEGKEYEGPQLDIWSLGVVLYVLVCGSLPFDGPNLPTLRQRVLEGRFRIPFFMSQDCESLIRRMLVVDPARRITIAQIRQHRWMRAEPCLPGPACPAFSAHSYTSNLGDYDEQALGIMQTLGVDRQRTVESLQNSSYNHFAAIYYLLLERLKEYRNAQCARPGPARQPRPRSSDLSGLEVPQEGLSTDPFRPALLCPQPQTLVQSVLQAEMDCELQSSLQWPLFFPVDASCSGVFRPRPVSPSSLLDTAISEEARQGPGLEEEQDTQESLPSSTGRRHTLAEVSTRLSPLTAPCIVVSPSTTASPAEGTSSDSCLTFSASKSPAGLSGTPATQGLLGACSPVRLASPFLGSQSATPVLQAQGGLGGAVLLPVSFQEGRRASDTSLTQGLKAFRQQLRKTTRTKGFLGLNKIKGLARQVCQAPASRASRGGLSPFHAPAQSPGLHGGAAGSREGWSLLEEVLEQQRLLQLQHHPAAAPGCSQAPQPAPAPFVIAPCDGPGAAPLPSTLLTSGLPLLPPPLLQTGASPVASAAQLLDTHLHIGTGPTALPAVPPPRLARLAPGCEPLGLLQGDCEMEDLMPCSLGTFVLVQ
Assay [7] shares this target. The settings on record: at 1 µM.
The target of assay [8] is Serine/threonine-protein kinase SIK2 (Homo sapiens) (UniProt Q9H0K1). The settings on record: at 0.1 µM.
Chain of Serine/threonine-protein kinase SIK2 (Homo sapiens) (Q9H0K1 whole entry, looked up): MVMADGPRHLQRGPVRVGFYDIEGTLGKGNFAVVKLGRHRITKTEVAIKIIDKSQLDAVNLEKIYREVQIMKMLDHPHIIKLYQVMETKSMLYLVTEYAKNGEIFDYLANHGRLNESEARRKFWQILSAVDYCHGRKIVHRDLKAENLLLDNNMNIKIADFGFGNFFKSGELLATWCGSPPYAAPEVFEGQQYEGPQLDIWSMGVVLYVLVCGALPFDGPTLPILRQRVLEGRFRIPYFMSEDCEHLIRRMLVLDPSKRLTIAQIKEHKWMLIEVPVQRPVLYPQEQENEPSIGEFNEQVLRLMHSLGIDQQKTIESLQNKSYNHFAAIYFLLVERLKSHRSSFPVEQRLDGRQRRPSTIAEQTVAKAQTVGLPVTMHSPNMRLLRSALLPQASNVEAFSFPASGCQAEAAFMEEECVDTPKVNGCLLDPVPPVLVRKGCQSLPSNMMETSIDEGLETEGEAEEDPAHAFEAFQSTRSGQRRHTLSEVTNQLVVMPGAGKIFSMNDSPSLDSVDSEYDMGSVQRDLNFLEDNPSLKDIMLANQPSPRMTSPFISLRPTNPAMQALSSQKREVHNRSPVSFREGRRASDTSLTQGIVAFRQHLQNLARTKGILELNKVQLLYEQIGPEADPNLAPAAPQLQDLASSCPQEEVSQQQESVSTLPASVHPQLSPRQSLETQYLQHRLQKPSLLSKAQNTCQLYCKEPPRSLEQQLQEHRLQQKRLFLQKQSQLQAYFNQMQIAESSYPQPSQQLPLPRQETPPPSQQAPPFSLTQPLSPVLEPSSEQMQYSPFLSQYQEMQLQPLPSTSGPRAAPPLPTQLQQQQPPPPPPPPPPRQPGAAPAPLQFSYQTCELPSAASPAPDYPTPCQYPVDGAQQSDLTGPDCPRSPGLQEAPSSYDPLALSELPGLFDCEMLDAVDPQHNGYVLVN
The target is the same in assay [9]. The settings on record: at 1 µM.
The target of assay [10] is T2, Serine/threonine-protein kinase TBK1 (Homo sapiens) (UniProt Q9UHD2).
T2 sequence (whole entry): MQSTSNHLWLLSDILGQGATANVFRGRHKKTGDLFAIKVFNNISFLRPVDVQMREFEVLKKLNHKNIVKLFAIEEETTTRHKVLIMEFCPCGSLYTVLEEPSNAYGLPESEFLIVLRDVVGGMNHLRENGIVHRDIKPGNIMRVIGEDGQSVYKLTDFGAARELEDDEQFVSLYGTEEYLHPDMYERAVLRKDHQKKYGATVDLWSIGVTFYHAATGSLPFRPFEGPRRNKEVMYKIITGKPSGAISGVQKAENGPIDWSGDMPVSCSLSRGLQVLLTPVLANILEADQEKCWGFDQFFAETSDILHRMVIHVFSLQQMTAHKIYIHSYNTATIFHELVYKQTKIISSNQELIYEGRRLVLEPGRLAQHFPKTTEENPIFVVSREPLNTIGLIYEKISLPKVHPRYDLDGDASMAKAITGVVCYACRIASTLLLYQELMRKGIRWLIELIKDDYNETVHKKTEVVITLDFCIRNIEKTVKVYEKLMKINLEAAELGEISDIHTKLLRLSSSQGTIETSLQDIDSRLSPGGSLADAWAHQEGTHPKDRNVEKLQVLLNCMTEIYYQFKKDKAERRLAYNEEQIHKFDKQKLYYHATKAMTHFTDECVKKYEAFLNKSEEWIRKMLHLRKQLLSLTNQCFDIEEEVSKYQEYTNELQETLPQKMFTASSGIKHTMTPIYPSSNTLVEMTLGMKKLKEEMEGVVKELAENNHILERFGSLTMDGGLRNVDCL
As to conditions: at 0.1 µM.

Assay [11] concerns the target T2, Serine/threonine-protein kinase TBK1 (Homo sapiens). As to conditions: at 1 µM.
Assay [12] addresses T3, Testis-specific serine/threonine-protein kinase 1 (Homo sapiens) (UniProt Q9BXA7).
T3 sequence (whole entry): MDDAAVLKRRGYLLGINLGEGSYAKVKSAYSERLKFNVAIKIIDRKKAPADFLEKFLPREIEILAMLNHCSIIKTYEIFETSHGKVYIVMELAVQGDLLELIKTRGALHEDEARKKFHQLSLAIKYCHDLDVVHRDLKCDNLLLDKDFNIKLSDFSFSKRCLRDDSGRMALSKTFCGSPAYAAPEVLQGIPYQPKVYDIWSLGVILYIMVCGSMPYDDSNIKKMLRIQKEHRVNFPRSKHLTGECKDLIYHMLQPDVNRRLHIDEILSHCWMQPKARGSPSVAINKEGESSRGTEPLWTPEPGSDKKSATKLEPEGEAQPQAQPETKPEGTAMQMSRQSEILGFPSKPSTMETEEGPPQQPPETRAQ
The settings on record: at 0.1 µM.

For assay [13], the target named is T3, Testis-specific serine/threonine-protein kinase 1 (Homo sapiens). As to conditions: at 1 µM.
Assay [14] concerns the target T4, Testis-specific serine/threonine-protein kinase 2 (Homo sapiens) (UniProt Q96PF2).
T4 sequence (whole entry): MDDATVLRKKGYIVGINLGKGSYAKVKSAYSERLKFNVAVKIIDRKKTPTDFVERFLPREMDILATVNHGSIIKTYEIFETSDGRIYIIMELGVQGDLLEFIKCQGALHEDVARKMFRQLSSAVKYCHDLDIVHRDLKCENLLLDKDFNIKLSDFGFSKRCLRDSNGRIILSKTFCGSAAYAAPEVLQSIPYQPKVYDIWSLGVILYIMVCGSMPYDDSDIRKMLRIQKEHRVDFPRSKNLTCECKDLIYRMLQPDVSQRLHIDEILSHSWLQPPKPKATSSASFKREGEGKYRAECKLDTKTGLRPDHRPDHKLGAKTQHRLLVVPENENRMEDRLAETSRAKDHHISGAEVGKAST
The settings on record: at 0.1 µM.

Assay [15] addresses T4, Testis-specific serine/threonine-protein kinase 2 (Homo sapiens). The settings on record: at 1 µM.
In assay [16] the target is Casein kinase I isoform alpha (Homo sapiens) (UniProt P48729). As to conditions: at 0.1 µM.
Chain of Casein kinase I isoform alpha (Homo sapiens) (P48729 2-337 limits assumed): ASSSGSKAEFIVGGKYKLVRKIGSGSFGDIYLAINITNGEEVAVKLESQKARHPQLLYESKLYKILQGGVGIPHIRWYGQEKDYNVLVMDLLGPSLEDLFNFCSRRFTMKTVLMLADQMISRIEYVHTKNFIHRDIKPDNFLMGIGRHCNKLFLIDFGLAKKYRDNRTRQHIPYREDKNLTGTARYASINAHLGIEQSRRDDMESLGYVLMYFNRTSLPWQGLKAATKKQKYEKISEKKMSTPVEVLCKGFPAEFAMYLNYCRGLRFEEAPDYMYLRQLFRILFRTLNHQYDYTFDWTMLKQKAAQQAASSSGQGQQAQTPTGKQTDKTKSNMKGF
Assay [17] has the same target. The settings on record: at 1 µM.
Assay [18] addresses Casein kinase I isoform gamma-1 (Homo sapiens) (UniProt Q9HCP0). As to conditions: at 0.1 µM.
Assay [19] shares this target. As to conditions: at 1 µM.
Assay [20] deals with Casein kinase I isoform gamma-2 (Homo sapiens) (UniProt P78368). As to conditions: at 0.1 µM.
Chain of Casein kinase I isoform gamma-2 (Homo sapiens) (P78368 whole entry, looked up, canonical isoform): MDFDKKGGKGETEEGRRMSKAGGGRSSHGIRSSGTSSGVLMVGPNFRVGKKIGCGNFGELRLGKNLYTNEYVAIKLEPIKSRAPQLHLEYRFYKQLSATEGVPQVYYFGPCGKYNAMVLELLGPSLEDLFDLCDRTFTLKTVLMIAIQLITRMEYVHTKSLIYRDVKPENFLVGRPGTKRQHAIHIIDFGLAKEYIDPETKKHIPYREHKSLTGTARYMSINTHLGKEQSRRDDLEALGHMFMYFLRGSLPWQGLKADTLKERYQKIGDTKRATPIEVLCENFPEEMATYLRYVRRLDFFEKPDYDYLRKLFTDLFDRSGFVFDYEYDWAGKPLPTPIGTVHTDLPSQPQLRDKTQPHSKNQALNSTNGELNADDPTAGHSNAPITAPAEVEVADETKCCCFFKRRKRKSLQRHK

Here are results for eight molecules from ChEMBL document CHEMBL1961873, “Compounds: GSK PKIS; Assays: Nanosyn kinase panel” (2012).

The inhibition is the relative decrease from the control value, in per cent.

Chain of Serine/threonine-protein kinase pim-2 (Homo sapiens) (Q9P1W9 whole entry, looked up): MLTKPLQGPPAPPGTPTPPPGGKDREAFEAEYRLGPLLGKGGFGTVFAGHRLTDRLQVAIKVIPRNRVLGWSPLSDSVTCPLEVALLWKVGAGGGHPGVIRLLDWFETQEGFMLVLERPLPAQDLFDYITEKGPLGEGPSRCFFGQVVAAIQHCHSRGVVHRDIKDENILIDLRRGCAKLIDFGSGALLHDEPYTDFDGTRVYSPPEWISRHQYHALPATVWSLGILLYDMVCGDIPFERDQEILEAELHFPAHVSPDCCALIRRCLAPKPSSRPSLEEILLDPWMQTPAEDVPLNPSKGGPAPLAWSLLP
Chain of Casein kinase I isoform gamma-1 (Homo sapiens) (Q9HCP0 whole entry, looked up, canonical isoform): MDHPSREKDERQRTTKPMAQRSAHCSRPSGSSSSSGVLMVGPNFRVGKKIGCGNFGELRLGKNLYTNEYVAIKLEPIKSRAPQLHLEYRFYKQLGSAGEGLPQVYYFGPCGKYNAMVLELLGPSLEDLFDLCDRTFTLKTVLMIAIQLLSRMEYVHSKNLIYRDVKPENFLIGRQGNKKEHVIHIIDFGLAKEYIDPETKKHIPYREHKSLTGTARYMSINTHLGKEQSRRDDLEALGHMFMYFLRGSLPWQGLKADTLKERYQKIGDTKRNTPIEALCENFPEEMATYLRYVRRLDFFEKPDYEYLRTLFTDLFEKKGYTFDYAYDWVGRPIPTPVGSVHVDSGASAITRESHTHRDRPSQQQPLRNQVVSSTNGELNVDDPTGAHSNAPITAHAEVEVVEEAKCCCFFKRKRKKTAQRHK

For `Fc1ccc(-c2ncn(C3CCNCC3)c2-c2ccnc(Oc3ccc(F)c(F)c3)n2)cc1`, the inhibition in assay [1] is -3.35%; in [2] it was -1.04%; in assay [3], -0.06%; in assay [4] it was 1.47%; in [5], 1.56%; in assay [6] it was 1.72%. Besides, the inhibition was found to be 7.15% in assay [7]; 0.78% in assay [8]; 8.24% in [9]; 2.13% in [10]; 5.03% in assay [11]; 1.98% in assay [12]. The inhibition is 3.01% in assay [13]; 0.64% in [14]; 1.42% in assay [15]; 4.09% in [16]; 15.4% in assay [17]; 0.31% in assay [18]. Besides, the results for the inhibition in [19] and in [20] were 2.33% and -0.65%, respectively.
For `CCS(=O)(=O)c1ccc(OC)c(Nc2ncc(-c3ccccc3Cl)o2)c1`, the inhibition in assay [1] is 0.67%; in [2], -0.12%; in [3], 2.15%; in assay [4], 0.46%; in assay [5] it was -0.58%; in [6] it was 2.08%. Also, the inhibition was found to be 0.14% in assay [7]; 1.64% in assay [8]; 3.21% in assay [9]; 1.3% in assay [10]; 7.68% in assay [11]; 4.33% in assay [12]. In addition, the inhibition is -0.15% in [13]; 1.6% in assay [14]; 0.12% in [15]; 0.11% in assay [16]; 3.37% in [17]; 0.27% in assay [18]. The inhibition is 0.86% in assay [19] and 0.2% in [20].
`C[C@@H](Oc1cc(-n2cnc3ccc(OCC4CCN(C)CC4)cc32)sc1C(N)=O)c1ccccc1Cl`: the inhibition was found to be 2.74% in [1]; 11.4% in [2]; 52.7% in [3]; 1.77% in assay [4]; 2.11% in [5]; 11.5% in [6]. Also, the inhibition in [7] amounted to 42%; in assay [8], 7.32%; in assay [9], 22%; in assay [10], 4.93%; in assay [11], 6.08%; in assay [12], 6.84%. Further, the inhibition in [13] came out at 13.6%; in assay [14], 3.55%; in assay [15], 3.8%; in assay [16] it was 5.44%; in assay [17], 6.37%; in [18], 5.29%. In addition, the inhibition turned out to be 8.54% in assay [19] and 5.69% in assay [20].
For the molecule `CCS(=O)(=O)c1ccc(OC)c(Nc2ncc(-c3cccc(-c4ccccc4F)c3)o2)c1`, the inhibition in [1] is 0.73%; in assay [2], 3.42%; in assay [3] it was 0.84%; in [4], 0.06%; in assay [5] it was -0.29%; in assay [6], 0.43%. The inhibition in assay [7] was 2.58%; in assay [8], -1.84%; in assay [9] it was 6.03%; in [10], 0.72%; in assay [11], 5.42%; in [12], 0.94%. Moreover, the inhibition in [13] was -0.72%; in assay [14], 0.42%; in [15], -0.69%; in assay [16], -0.76%; in [17] it was 4.53%; in assay [18], 0.32%. Also, the inhibition in [19] was 0.08%; in assay [20] it was -0.86%.
As for `Fc1ccc(-c2ncn(C3CCNCC3)c2-c2ccnc(Oc3ccc(Oc4ccccc4)cc3)n2)cc1`, the inhibition is -0.39% in assay [1]; -1.06% in assay [2]; 0.02% in [3]; 1.12% in assay [4]; 1.72% in assay [5]; 7.97% in assay [6]. Also, the inhibition in assay [7] came to 12.8%; in assay [8] it was 6.45%; in [9], 10.1%; in assay [10], 2.66%; in [11] it was 2.57%; in assay [12] it was 4.18%. Also, the inhibition in [13] is 4.2%; in [14], 0.94%; in [15] it was 2.4%; in assay [16] it was 10.7%; in [17], 49.6%; in assay [18] it was 6.35%. Besides, the inhibition in assay [19] turned out to be 20.6%; in [20], 5.54%.
Consider `NS(=O)(=O)c1ccc(Nc2cc(-c3ccc(O)c(F)c3)n[nH]2)cc1`, for which the inhibition in [1] is 0.39%; in assay [2], -0.55%; in assay [3], 1.15%; in assay [4], -1.43%; in [5] it was -1.22%; in assay [6], -8.2%. Further, the inhibition was -0.79% in [7]; -6.2% in assay [8]; 8.46% in assay [9]; -1% in assay [10]; 7.59% in [11]; -1.37% in assay [12]. The inhibition is -0.04% in [13]; -3.53% in [14]; -0.52% in assay [15]; -2.61% in [16]; 4.49% in [17]; -2% in assay [18]. The inhibition in assay [19] was 0.81%; in [20], -1.44%.
In the case of `COc1ccc2cc(-c3c(-c4ccncc4)nc(-c4ccc(S(C)(=O)=O)cc4C)n3C)ccc2c1`, the inhibition in [1] amounted to 4.18%; in assay [2] it was 4.87%; in assay [3], 3.73%; in [4], 1.38%; in [5] it was 2.64%; in assay [6], 5.28%. For the same molecule, the inhibition in assay [7] was 9.27%; in [8], 3.7%; in assay [9] it was 10.8%; in assay [10], 2.5%; in assay [11] it was 5.22%; in [12], 4.54%. In addition, the inhibition in [13] came out at 6.64%; in assay [14], 2.43%; in assay [15] it was 3.81%; in assay [16], 2.38%; in assay [17], 4%; in [18], 3.35%. For the same molecule, the inhibition came to 4.23% in [19] and 2.92% in assay [20].
Regarding `CCc1cccc(CC)c1/C=C/c1cncc(C(=O)NC)c1`, the inhibition in [1] is -0.07%; in assay [2], -0.9%; in assay [3], -2.15%; in assay [4] it was 0.86%; in [5] it was -0.1%; in assay [6] it was 0.91%. In addition, the inhibition in assay [7] was 6.26%; in [8], 1.69%; in [9], -1.33%; in assay [10], 0.14%; in [11], 1.52%; in assay [12] it was 1.47%. Besides, the inhibition in assay [13] was 0.1%; in [14], 1.86%; in [15] it was -3.19%; in assay [16], 2.53%; in assay [17] it was 6.21%; in assay [18], 2.66%. Also, the inhibition in assay [19] was determined as 5.44%; in [20], 1.49%.
